In PubChem BioAssay one finds inhibition data, which are given here for 50 molecules.

In this test the target is Protein phosphatase methylesterase 1 (Homo sapiens) (UniProt Q9Y570). Briefly: human PME-1 methylesterase inhibition confirmation – biochemical, fluorescence polarization, FP-Rh probe, triplicate (AID 2171).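 Further: 0% = enzyme with DMSO and 100% = wells lacking PME-1.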 The note with it: recombinant PME-1, FP-Rh probe fluorescence polarization; at 5.9 µM; stronger effect = higher value.

Values without a mark were called inactive. Activity calls are given as the source filed them.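 How the source made its calls: active means inhibition above the hit cutoff set in the earlier primary screen (cut at about 27% in these data); inactive means the rest.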

Sequence of Protein phosphatase methylesterase 1 (Homo sapiens) (Q9Y570 whole entry, looked up): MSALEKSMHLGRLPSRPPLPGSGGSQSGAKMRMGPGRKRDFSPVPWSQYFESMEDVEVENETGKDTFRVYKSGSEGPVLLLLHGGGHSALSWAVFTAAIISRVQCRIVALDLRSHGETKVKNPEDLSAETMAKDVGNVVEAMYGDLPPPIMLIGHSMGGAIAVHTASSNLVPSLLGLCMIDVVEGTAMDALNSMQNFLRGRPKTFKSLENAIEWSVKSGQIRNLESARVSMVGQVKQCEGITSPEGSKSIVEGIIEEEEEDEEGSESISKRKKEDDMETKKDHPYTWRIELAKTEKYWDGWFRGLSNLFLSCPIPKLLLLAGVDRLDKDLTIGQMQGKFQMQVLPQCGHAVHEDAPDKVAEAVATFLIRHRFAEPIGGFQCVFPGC

As to `COc1ccc(/C=N\NC(=O)c2cc(O)c(O)c(O)c2)cc1COc1ccc(C(=O)OCC(C)C)cc1`, the inhibition was -24.1%.

For the molecule `c1ccc(-c2ccc(C3CCCN3)cc2)cc1` (stereo not given), the inhibition was 0.67%.

With `O=C1/C(=C/Nc2ccc3c(c2)OCO3)CCc2ccccc21`, the inhibition is 19.5%.

`CCOC(=O)CSc1nc2cc3c(cc2cc1C#N)OCCO3`: the inhibition is 20.1%.

Turning to `O=C(O)CCNc1ccc(NCCC(=O)O)c2c1C(=O)c1ccccc1C2=O`, the inhibition was 16.7%.

Take `COc1ccc(-c2nc(NC(=O)c3[nH]c(C)c(C(C)=O)c3C)sc2C)cc1`: the inhibition is 55% (active).

With `Cc1cc(C)c2[nH]c(O)c(N=NC(=O)c3cc4c(s3)CCCC4)c2c1`, the inhibition was 31.9% (active).

Consider `Nc1ccc(Br)c2c1C(=O)c1ccccc1C2=O`, for which the inhibition was 21%.

Consider `CCC1(C)Cc2c(sc3nc(NN)n(C)c(=O)c23)CO1` (stereo not given), for which the inhibition was -1.24%.

With `Oc1nc(Nc2ccccc2)sc1/C=C1\C=Nc2ccccc21`, the inhibition is -2.4%.

Turning to `O=C(CN1CCN(S(=O)(=O)c2ccc(Br)cc2)CC1)N/N=C/c1cc([N+](=O)[O-])ccc1Cl`, the inhibition is 21%.

Take `Oc1c(Br)cc(Br)cc1CNc1cnc2ccccc2c1`: the inhibition is 34.8% (active).

As for `CCCCCCCCCCCCCCCC[n+]1ccc(/C=N/O)cc1`, the inhibition is 60.4% (active).

On to `CCN(CC)c1nc2c3c(nc4c(c3c1C#N)CC(=O)N4c1ccc(Cl)cc1)NC(C)=N2`, for which the inhibition was 9.8%.

In the case of `CCN(CC)C(=O)c1csc(Nc2cccc3ccccc23)n1`, the inhibition was 23.8%.

As to `Cc1cc(-c2ccccc2)nc(N/N=C/c2ccc(O)cc2O)n1`, the inhibition is 70.4% (active).

Turning to `COc1ccc(-c2nc(-c3ccccc3)c(-c3cc([N+](=O)[O-])ccc3C)[nH]2)cc1O`, the inhibition is -4.82%.

For the molecule `COc1ccc(CCn2c(N)c(C#N)c3nc4ccccc4nc32)cc1OC`, the inhibition was 25.9%.

As for `c1ccc2sc(Nc3nc4cc5c(cc4s3)OCO5)nc2c1`, the inhibition is 49.7% (active).

Consider `CC(=O)N1CCN(c2ccc(NC(=S)NC(=O)COc3ccc(C(C)(C)C)cc3)cc2)CC1`, for which the inhibition is 26.1%.

With `CC(C)(C)n1nnnc1C(c1cccs1)N(Cc1cccnc1)Cc1ccco1` (stereo not given), the inhibition is 15.8%.

As for `Oc1ccc(/C=N/Nc2ccnc3cc(Cl)ccc23)c(O)c1`, the inhibition was 19%.

For the molecule `O=C(NCCC1=CCCCC1)C1CCN(S(=O)(=O)c2cccs2)CC1`, the inhibition is 25.6%.

Regarding `COc1cc(/C=C/c2ccc3cccc(O)c3n2)ccc1O`, the inhibition was 53.6% (active).

On to `CC1=CN2C(=N)/C(=C/c3ccc([N+](=O)[O-])o3)C(=O)N=C2S1`, for which the inhibition was -6.58%.

As to `Cn1c(=O)cc2c3c(c(N4CCCCC4)ccc31)C(=O)c1ccccc1-2`, the inhibition was 24.1%.

Take `COc1ccc(-c2cc(-c3c(O)c(OC)c4occc4c3OC)[nH]n2)cc1`: the inhibition was 19.9%.

Regarding `S=C(Nc1ccc(N2CCOCC2)cc1)Nc1ccc2nc(-c3ccco3)c(-c3ccco3)nc2c1`, the inhibition was 24.7%.

With `S=C(NCCNC(=S)Nc1ccccc1)Nc1ccccc1`, the inhibition is 19.9%.

For the molecule `O=C(COC(=O)/C=C/c1cccs1)Nc1nc(-c2cccc(Br)c2)cs1`, the inhibition is 14.9%.

`COc1ccc(/C=N/NC(=O)c2cc3c(OC)ccc(OC)c3[nH]2)cc1O`: the inhibition is 37.8% (active).

On to `CCc1cc(/C(Cc2ccc3ccccc3n2)=N\O)c(O)cc1O`, for which the inhibition is 30.8% (active).

As for `Cc1cc(C)c2c(N)c(C(=O)NN)sc2n1`, the inhibition is 10.5%.

On to `CN(C)S(=O)(=O)c1cccc(NC(=S)NNC(=O)c2cc3ccccc3cc2O)c1`, for which the inhibition is -1.97%.

With `Cc1noc(C)c1CSc1nc2ccccc2nc1NS(=O)(=O)c1ccc(Cl)cc1`, the inhibition was 36% (active).

Turning to `CCOC(=O)c1c(C)[nH]c(C2=NNC(=Nc3ccc(OCC)cc3)SC2)c1C`, the inhibition was 18.9%.

As for `Cc1ccc(C)c(NC(=O)COC(=O)c2cccc3c2C(=O)c2ccccc2C3=O)c1`, the inhibition is 92.7% (active).

`COc1ccc(OCCn2cc(/C=N/NC(=O)c3ccncc3)c3ccccc32)cc1`: the inhibition was -21.9%.

As to `Cc1cc(Br)ccc1N=C1NC(=O)CS1`, the inhibition was -3.07%.

As for `COc1ccc(C)cc1NC(=O)NNC(=O)c1cc2ccccc2cc1O`, the inhibition is 16.4%.

On to `Cc1nc2ccccc2nc1N/N=C/c1ccc(O)cc1O`, for which the inhibition is 36.4% (active).

For the molecule `Cc1ccc(S(=O)(=O)Oc2cccc(/C=N/Nc3ccc(C(=O)O)cc3)c2)cc1`, the inhibition was 94% (active).

For `Cc1ccc(C(=O)O)cc1N1C(=O)c2cccc3c([N+](=O)[O-])ccc(c23)C1=O`, the inhibition was 38.7% (active).

For `CCOc1ccc(C(=O)NC(C)CCc2ccccc2)cc1` (stereo not given), the inhibition was -6.46%.

As for `O=C(Nc1ccc2[nH]c(=S)sc2c1)Nc1ccccc1F`, the inhibition is 67.4% (active).

Consider `O=C(CSc1nnc(SCc2ccccc2Cl)s1)N/N=C/c1c[nH]c2ccccc12`, for which the inhibition was 19.3%.

With `Oc1nc(Nc2cccc(Cl)c2)sc1/C=C1\C=Nc2ccccc21`, the inhibition was 26.6% (active).

As for `O=C(COC(=O)CCCN1C(=O)c2cccc3cccc(c23)C1=O)Nc1ccc(Cl)cc1`, the inhibition is 22.7%.

For the molecule `CCNc1c2c3c(cccc3n(C)c1=O)C(=O)c1ccccc1-2`, the inhibition was 80.2% (active).

As for `CCOc1cc(-c2cc(-c3ccc(N)cc3)nc(N)c2C#N)ccc1O`, the inhibition is 41.5% (active).
